Source: PubChem
Most compounds without a hit are left out; they make up all but 21% or so of the library.
DT40 TDP1 no CPT = qHTS for Inhibitors of human tyrosyl-DNA phosphodiesterase 1 (TDP1): qHTS in cells in absence of CPT. actives 15% (n = 420,000). Potency, µM (series often up to 46.2 µM), inactives show at the top dose activity change, negative = growth inhibition, usual class: inhibitors. DT40 Tdp1-/- hTDP1 cells, no CPT, ATP luminescence, 48 h; also: potency is read from the fitted curve at half-maximal effect; % is scaled to controls: 0 for no effect and ±100 for the full control effect; nearly all actives have a fitted effect of over 55% in size
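Chicken DT40 Tdp1-/- cells stably complemented with human TDP1 were seeded at 400 cells/well with DMSO in place of 20 nM camptothecin. After compound pinning, cells grew at least 48 hr at 37 °C; viability read by CellTiter-Glo luminescence.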
DRD3 antagonist = D3 dopamine receptor (human) antagonism. P35462. max response, negative = inhibition, %. actives 2.5% (n = 360,000). D3R cells, DiscoveRx beta-arrestin luminescence, antagonist mode; active compounds read low; in the data active = max response below about -50%; inconclusive = no clear call, values can overlap the other calls; also: % is scaled to controls: 0 for no effect and ±100 for the full control effect
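Cells plated overnight at 1500 cells/well, then exposed to library compounds with dopamine controls for 90 minutes at 37 degrees C. DiscoveRx reagent added for 30–60 minutes at room temperature; luminescence read, quantitative HTS format.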
DT40 TDP1 CPT = growth inhibition of DT40 Tdp1-/-;hTDP1 cells with camptothecin (screen for TDP1 inhibitors) | chicken DT40 Tdp1-/-;hTDP1 cells + 20 nM CPT, ATP luminescence, 48 h | actives 12% (n = 420,000) | AID 686979 | Potency, µM (highest dose often 46.2 µM), for inactives: at the highest dose activity change, negative = growth inhibition, hits mostly inhibitors; also: potency is read from the fitted curve at half-maximal effect; % is scaled to controls: 0 for no effect and ±100 for the full control effect; nearly all actives have a fitted effect of over 55% in size
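Chicken DT40 Tdp1-/- cells complemented with human TDP1, 400 cells/well, exposed to compounds plus 20 nM camptothecin for at least 48 h at 37 C; viability read as ATP content by CellTiter-Glo luminescence.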
IL-1B inflam inh = inhibitors of inflammasome signaling (IL-1 beta secretion). activity change, % at 57.5 µM. THP-1 LPS/ATP IL-1B secretion, AlphaLISA, 16 h; active compounds read low. actives 4.7% (n = 360,000); in the data active = activity change below about -50%; inconclusive = mostly about -30% to -49%; also: % is scaled to controls: 0 for no effect and ±100 for the full control effect
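Secreted IL-1B measured by AlphaLISA bead assay after 16 h compound exposure of THP-1 cells; compounds (final up to 57.5 uM) added 1 h before LPS (250 ng/mL) and ATP (1.25 mM) stimulation; lower signal means less secretion.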
ClpP mod = qHTS Assay for Activators of ClpP. ATP-dependent Clp protease proteolytic subunit (Bacillus subtilis (strain 168)), P80244. purified B. subtilis ClpP, FRET peptide cleavage, 20 min. Potency, µM (titrated, usually from 57.5 µM), without a hit: at the top dose activity change, negative = active. actives 1.9% (n = 340,000). AID 651965, 2013; active = well fitted falling curve with a large enough effect; inconclusive = small, poorly fitted or top-dose-only effect; inactive = no such curve, though single readings can be large or run the other way; also: potency is read from the fitted curve at half-maximal effect; the source files actives as falling curves though it sought activators and does not explain the sign; nearly all actives have a fitted effect of over 65% in size
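ClpP 10 microg/mL final, pH 8 Tris/KCl buffer with BSA, glycerol, Tween-20; compound pinned in; FRET-FV substrate; RT 20 min; Ex320/Em430; ΔFRET vs ADEP 5.8 microM, DMSO, no enzyme.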
DRD3 agonist = agonists of human D3 dopamine receptor; actives 0.58% (n = 410,000); D3R DiscoveRx beta-arrestin cells, luminescence, 90 min; max activation, %; in the data active = max activation above about 30%; also: 0% is about no effect
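Cells at 1500/well, incubated overnight, then treated with pinned compounds (dopamine as control) for 90 min at 37 degrees C. DiscoveRx reagent added for 30 - 60 minutes at room temperature; luminescence read.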
Starred values were filed as active, the others as inactive; ? = inconclusive; . = no result shown. Unless noted, calls follow the shape of the dose curve; as a rule, active = well fitted inhibition curve with a large enough effect; inconclusive = small, poorly fitted or top-dose-only effect; inactive = flat fitted curve, though single readings scatter.

SMILES	DT40 TDP1 no CPT	DRD3 antagonist	DT40 TDP1 CPT	IL-1B inflam inh	ClpP mod	DRD3 agonist
O=C(NCC1CCN(Cc2ccccc2F)CC1)Nc1ccc(F)c(Cl)c1	?	.	?	.	-2.8%	-18.4
COc1ccc(CSC2=NCCN2)cc1Br	-25.3%	-22.7	-14.0%	-13.6	-1.3%	-1.4
Cc1ccc(C(=O)c2oc3ccccc3c2N)cc1	?	-27.1	16.4µM*	-9.9	-1.8%	1.3
CCCCc1ncc(/C=C(\Cc2cccs2)C(=O)O)n1Cc1ccc(C(=O)O)cc1	-8.5%	.	-20.1%	.	.	-13.1
CCc1nnc(NC(=O)CSc2nnc(CNc3ccc(F)cc3)n2C2CCCCC2)s1	-1.4%	12.0	0.7%	-3.1	-23.6%	-0.7
Cc1cc(C)cc(OCCn2c(CCNC(=O)C3CCCCC3)nc3ccccc32)c1	?	.	?	.	-0.1%	1.5
COc1ccc(-n2nc(C(=O)NCC(=O)Nc3cccc(Cl)c3)c3ccccc3c2=O)cc1OC	14.6µM*	4.2	14.6µM*	1.7	.	1.1
Cc1ccc(C2CC(=O)Nc3cc4c(cc32)OCCO4)cc1 (stereo not drawn)	-15.4%	.	-29.2%	.	1.6%	-4.5
Oc1ccc(C[C@H]2CNC(=S)N2C[C@H]2CCCN2C[C@H](Cc2ccccc2)N2C[C@H](Cc3ccccc3)N(CC3CCCCC3)C2=S)cc1	13µM*	-16.6	?	-1.4	0.3%	-4.4
C=CCNC(=O)c1ccccc1NC(=O)COc1ccccc1	-7.0%	0.0	1.2%	0.1	-3.4%	-2.9
COc1ccc(N(CC(=O)NCc2ccccc2Cl)S(=O)(=O)c2c(C)nn(C)c2C)cc1	?	.	-5.6%	.	-0.1%	-1.9
Cc1ccc(Cl)cc1N1CCN(C(=O)c2cccn2-c2nnc(N3CCCCC3)s2)CC1	13µM*	.	18.4µM*	.	-1.9%	-6.1
Cc1cc(C)n(-c2nc3sc4c(c3c3nnc(SCC(N)=O)n23)CC(C)(C)OC4)n1	-23.6%	-9.2	4.8%	-21.5	?	1.7
O=C(NC1CCCC1)c1cccc(S(=O)(=O)N2CCOCC2)c1	-1.0%	14.2	-2.0%	0.0	1.7%	2.2
CCOc1cccc2c1OC(c1cc(OC)c(OC)c(OC)c1)N1N=C(c3ccc(C)o3)CC21 (stereo not drawn)	25.9µM*	-10.4	?	?	.	-16.0
c1ccc(-c2nc(NCc3ccco3)c3ccccc3n2)nc1	2.59µM*	-56.4*	2.59µM*	96.6	-2.4%	-16.4
CCCn1c2ccccc2c2cnn(CC(=O)NC3CCC(C)CC3)c(=O)c21 (stereo not drawn)	4.4%	7.5	-2.9%	10.2	-22.1%	1.0
CCCn1c2ccccc2c2cnn(CC(=O)NC3CCCC(C)C3C)c(=O)c21 (stereo not drawn)	2.06µM*	1.5	?	-5.5	1.7%	0.3
C#CCOc1ccc(CNC[C@H]2O[C@@H](n3cnc4c(N)ncnc43)[C@H](O)[C@@H]2O)cc1	?	22.7	?	8.7	3.1%	11.9
CC(=O)NCCNc1nc(NCc2ccccc2)nc2ccsc12	?	-3.6	?	88.9	-26.8%	8.1
CCOC(=O)C1CCN(C(=O)C2CCN(S(=O)(=O)c3c(C)noc3/C=C/c3ccc(C)cc3)CC2)CC1	5.17µM*	.	?	.	-24.9%	-9.8
COc1ccc(-c2c(-c3cc(OC)cc(OC)c3)n(C)c3ccc(-c4ccc(SC)cc4)cc23)cc1	7.4%	25.7	-6.0%	8.6	-5.0%	6.8
CCS(=O)(=O)Nc1cccc(C2=NN(S(=O)(=O)CC)C(c3cccs3)C2)c1 (stereo not drawn)	-14.8%	-20.2	-9.6%	-2.0	1.5%	-1.7
COc1ccccc1CNCC(=O)Nc1cc(S(=O)(=O)N2CCCCCC2)ccc1Cl	?	-60.3*	?	-8.5	.	3.0
O=C(O)CCC(=O)N(Cc1ccco1)C1CC(=O)N(c2ccccc2)C1=O (stereo not drawn)	6.4%	-3.7	0.0%	1.8	-1.1%	-5.0
SMILES	DT40 TDP1 no CPT	DRD3 antagonist	DT40 TDP1 CPT	IL-1B inflam inh	ClpP mod	DRD3 agonist
CC[C@@]1(C(=O)OC)N[C@H](CN(C)C(=O)COc2ccccc2)[C@@H]2C(=O)N(C)C(=O)[C@@H]21	5.2%	38.3	14.4%	33.1	0.6%	-12.7
CCN(CC(=O)Nc1ccc(OC)c(OC)c1)CC(=O)Nc1ccccc1C(F)(F)F	?	1.1	?	-10.5	.	8.5
COC(=O)c1ccccc1NC(=O)NCc1cccnc1	-18.3%	?	-8.1%	26.2	28.2µM*	0.2
Cc1cccc(C)c1NC(=O)NCCc1c[nH]c2ccccc12	?	.	?	.	-12.2%	-9.2
COc1ccc(CN(C)CC2CCCN(CCc3ccc(F)cc3)C2)c(OC)c1OC (stereo not drawn)	14.6µM*	?	23.1µM*	.	3.1%	-15.3
C[C@@H]1CN([C@@H](C)CO)C(=O)c2cc(NS(=O)(=O)c3ccc(F)cc3)ccc2O[C@@H](C)CCCCO[C@H]1CN(C)C(=O)NC1CCCCC1	?	11.2	23.1µM*	-11.9	-1.6%	-1.7
O=C(NC1CC1)c1cc(-c2ccc(Br)cc2)nc2ccccc12	14.6µM*	32.8	?	3.3	-22.3%	0.2
CCCCN1/C(=C/c2ccc3ccccc3[n+]2CC)Sc2ccccc21	0.231µM*	13.3	0.259µM*	-98.0*	.	5.6
CC(C)N(Cc1nc(-c2ccccc2)no1)C(=O)C(Cl)(Cl)Cl	-27.8%	-5.0	3.3%	?	-0.3%	-0.3
O=C(Nc1cccc(NC(=O)c2ccc(Cl)cc2Cl)c1)c1cccnc1	?	-1.6	?	-53.9*	.	4.3
c1ccc(C(c2ccccc2)N2CCN(C(c3ccccn3)c3nnnn3C3CCCC3)CC2)cc1 (stereo not drawn)	-6.5%	-2.3	2.1%	-6.5	22.4µM*	3.0
COc1ccc(S(=O)(=O)N(CCO)c2ccccc2CN(C)C/C=C/c2ccc(Cl)cc2)cc1	14.6µM*	.	11.6µM*	.	.	.
O=C(c1cccs1)N1C[C@@H](n2cc(C3CC3)nn2)[C@H](O)C[C@@H]1c1ccccc1	?	-1.8	-3.0%	-2.1	-0.5%	3.6
COCc1ccc(C(=O)N2CCCC(C(=O)c3cccc(C(F)(F)F)c3)C2)o1 (stereo not drawn)	?	5.9	?	16.3	0.5%	2.2
CCOCc1c(C(=O)NCc2ccccc2CN2CCCC2)oc2ccccc12	?	22.3	?	12.4	-4.9%	-18.1
Cc1c(OCC(=O)N(C)c2ccccc2)ccc2c3c(c(=O)oc12)CCC3	-18.1%	-4.5	-6.3%	-2.8	.	4.6
CCCn1c2ccccc2c2cnn(CC(=O)NCCc3ccccc3)c(=O)c21	?	.	23.1µM*	.	4.0%	-5.6
Clc1ccc(Nc2nc(-c3cccnc3)cs2)cc1	?	3.3	-14.0%	5.0	-0.6%	1.4
COC(=O)c1c(C)oc2ccc(N(C(=O)Oc3ccccc3)S(=O)(=O)c3ccc(Cl)c([N+](=O)[O-])c3)cc12	20.6µM*	26.0	?	-104.6*	1.4%	-3.3
C=CC[C@H](CC(=O)NCCO)C(=O)N[C@H](COC(=O)[C@@H](CC=C)Cc1ccc(F)cc1)Cc1ccccc1	?	?	?	-0.9	-8.5%	4.0
C/C(CC(=O)Nc1cc(C)ccn1)=N\NC(=O)c1cccc(F)c1	-1.9%	-6.2	3.4%	-7.2	.	-11.8
